Assay results: PubChem BioAssay AID1458 (National Center for Advancing Translational Sciences (NCATS), 2008)
Out of some 210,000 compounds screened, about 5,900 (2.8%) were called active. Inconclusive results (about 5%) are left out. The list comes from a sample in which actives are over-represented; it also holds similar structures and randomly drawn compounds. A call without a number means that no potency is given here. A number with no mark means an inactive call. Calls come from the whole dose curve; as a rule, active = well fitted activation curve with a large enough effect; inconclusive = small, poorly fitted or top-dose-only effect; inactive = no such curve, though single readings can be large or run the other way.

assay: qHTS Assay for Enhancers of SMN2 Splice Variant Expression; conditions: HEK293 SMN2-luciferase splicing reporter, luminescence, 30-36 h; series mostly up to 46.1 µM; note: nearly all actives have a fitted effect of over 55% in size
Method in brief: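 HEK293 cells carry an SMN2 minigene-luciferase reporter in which exon 7 inclusion puts luciferase in frame. Cells were seeded at 2000 cells/well, attached for 10-12 hours, then exposed to compounds for 30-36 hours at 37C before ONE-Glo luminescence.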
Potency is the fitted concentration of half-maximal effect.

Row | Compound | Potency | activity change, positive = activation
1 | Cc1nonc1NC(=O)CSc1nc2ccccc2cc1C#N | inactive | –
2 | O=c1[nH]c(CCl)nc2cc(-c3ccc(Cl)cc3)sc12 | 7.08 µM (active) | –
3 | CC(=O)Nc1ccc(C(=O)Nc2nc(-c3cc(C)n(Cc4ccccc4)c3C)cs2)cc1 | inactive | –
4 | O=C(CSc1nnc(CNC(=O)c2ccccc2)n1-c1ccc(F)cc1)Nc1ccccc1F | inactive | –
5 | COC(=O)c1cn(CC(=O)NCc2cccs2)c2ccccc12 | 22.4 µM (active) | –
6 | Cc1ccc(C(=O)Nc2ccc(OCc3cc(=O)n4c5c(sc4n3)CCCC5)cc2)cc1 | inactive | –
7 | C(=N\Nc1ccc2ccccc2n1)/c1ccc2c(c1)OCO2 | inactive | –
8 | COc1ccccc1CNC(=O)CCCn1c(=O)c2ccccc2n(CC(=O)Nc2ccc(C)cc2Cl)c1=O | inactive | –
9 | O=C(c1ccc2c(c1)N(Cc1ccccc1)C(=O)c1ccccc1S2(=O)=O)N1CCCC1 | inactive | –
10 | COc1ccccc1C(=O)Nc1c(C(=O)Nc2ccc(C)cc2)oc2ccccc12 | inactive | –
11 | CCOc1ccc(NC(=O)CSc2c3c(nc4ccccc24)CCCC3)cc1 | inactive | –
12 | Clc1ccc(-c2nnc(SCc3nc4ccccc4s3)o2)cc1 | inactive | –
13 | CC(C)CC(=O)NC(=S)Nc1cc(C(=O)O)ccc1Cl | inactive | –
14 | O=C(c1cn(-c2ccccc2)nc1-c1cccnc1)N1CCCCC1 | inactive | –
15 | Clc1ccc2nc(CSc3ccccc3)cn2c1 | 3.16 µM (active) | –
16 | Cc1ccc(C(=O)CS(C)(=O)=O)cc1 | inactive | –
17 | CCNS(=O)(=O)c1ccc(NC(=O)CSc2nc(-c3ccco3)cc(C(F)(F)F)n2)cc1 | inactive | –
18 | CN1CCN(c2ccc(NC(=O)c3ccc4c(c3)OCCO4)cc2Cl)CC1 | 14.1 µM (active) | –
19 | O=C(Nc1ccc2c(c1)OCCO2)c1cnccn1 | 12.6 µM (active) | –
20 | CCSc1ccccc1C(=O)Nc1ccc2c(c1)OCO2 | inactive | –
21 | O=C(NC1=NCCS1)[C@H](Cc1ccccc1)N1C(=O)c2ccccc2C1=O | inactive | –
22 | CC(=O)c1cccc(NC(=O)Nc2ccc(C)cc2)c1 | inactive | –
23 | CCCCOc1ccc(C(=O)NCc2ccco2)cc1 | inactive | –
24 | CCOC(=O)c1ccccc1NC(=O)CCc1c(C)nc2c(c1C)c(=O)n(C)c(=O)n2C | inactive | –

Row | Compound | Potency | activity change, positive = activation
25 | CN(c1ccc(C(=O)NCc2ccccn2)cc1)S(C)(=O)=O | inactive | –
26 | COc1ccc(Cl)cc1-n1c(CCC(=O)O)ccc1-c1ccc(C)cc1 | inactive | –
27 | O=C(Nc1cccc(Cl)c1N1CCOCC1)c1ccc2c(c1)OCCO2 | inactive | –
28 | CCOC(=O)c1c(C)[nH]c(C(=O)NCc2ccccc2OC)c1C | 10 µM (active) | –
29 | Cc1ccc(/C=N\n2c(-c3ccccc3)n[nH]c2=S)s1 | inactive | –
30 | Cc1ccnc(NC(=O)c2ccoc2C)c1 | 15.8 µM (active) | –
31 | O=C(OCc1ccc(Br)cc1)c1cccc(-c2nnc(-c3ccccc3)o2)c1 | 2.24 µM (active) | –
32 | CCc1cc2c(cc3c(=O)n(CC(=O)N4CCN(c5cc(Cl)ccc5C)CC4)nc(CC)n32)s1 | inactive | –
33 | C/C(=N\NC(=O)COc1c(C)cccc1C)c1cccs1 | inactive | –
34 | COc1ccc(CNc2nc(-c3ccccc3)nn2C(=O)c2ccccc2OC)cc1 | inactive | –
35 | S=C(NCCc1ccccc1)N1CCCCC1 | 11.2 µM (active) | –
36 | Cc1cccc(NC(=O)Nc2nnc(-c3ccccc3)o2)c1 | inactive | –
37 | O=C(Nc1cccc2ccccc12)c1onc2c1CCCC2 | inactive | –
38 | COc1ccccc1CNC(=O)c1ccc(NC(=O)N2CC(C)Sc3ccccc32)cc1 (configuration not stated) | inactive | –
39 | CCOc1ccc2oc(=O)cc(CN3CCN(C(=O)c4ccc(F)cc4)CC3)c2c1 | inactive | –
40 | CCN(CC)S(=O)(=O)c1cc(C(=O)Nc2ccccn2)ccc1C | 22.4 µM (active) | –
41 | CC(C)Nc1nnc(SCC(=O)c2c[nH]c3ccccc23)s1 | – | -12.7% [at 1.84 µM]
42 | Cc1csc2nc(COc3ccc(NC(=O)COc4ccccc4)cc3)cc(=O)n12 | inactive | –
43 | Cc1nc(N2CCCCC2)sc1C=O | inactive | –
44 | CC(C)c1ccc(Cn2c(COc3ccccc3)nc3ccccc32)cc1 | inactive | –
45 | COc1ccccc1CNC(=O)CCn1c(=O)c2ccccc2n(CC(=O)Nc2cccc(Cl)c2)c1=O | inactive | –
46 | Cc1ccccc1C(=O)NCc1nc(-c2ccc(Cl)cc2)no1 | inactive | –
47 | Cc1ccc2nc(-c3ccccc3)cc(C(=O)O)c2c1 | inactive | –
48 | O=C(Nc1nc2cc3c(cc2s1)OCCO3)c1cccc(S(=O)(=O)N2CCOCC2)c1 | inactive | –

Row | Compound | Potency | activity change, positive = activation
49 | Cc1ccc2nc3c(cc(C(=O)NC4CCCCC4)c(=N)n3C(C)C)c(=O)n2c1 | inactive | –
50 | CC(=C/c1ccccc1)/C=N/NC(=O)c1cc(C)oc1C | 15.8 µM (active) | –
51 | COc1cccc(-c2cc(C(=O)N3CCN(c4ccccc4OC)CC3)no2)c1 | inactive | –
52 | O=c1cc(CSc2ccc(Cl)cc2)nc(N2CCOCC2)[nH]1 | inactive | –
53 | O=C(NCCC1=CCCCC1)C1CCN(Cc2cnn(-c3ccccc3)c2-n2cccc2)CC1 | inactive | –
54 | CCOc1ccccc1C(=O)NC1(C(F)(F)F)C(=O)Nc2c1c(=O)[nH]c(=O)n2-c1ccc(F)cc1 (configuration not stated) | inactive | –
55 | Cc1ccc(C(=O)OCc2nc(N)nc(Nc3ccccc3C)n2)cc1 | inactive | –
56 | COc1ccc(C(=O)N/N=c2\oc3ccccc3cc2C(N)=O)cc1 | inactive | –
57 | Cc1ccc2nc(CNC(=O)c3ccccc3)[nH]c2c1 | 11.2 µM (active) | –
58 | COc1ccccc1NC(=O)c1sc2nc(C)c(C(=O)Nc3ccc(Cl)cc3)c(-c3ccc(Br)cc3)c2c1N | inactive | –
59 | Cc1ccccc1-n1c(=O)c2ccccc2n(Cc2ccc(F)cc2)c1=O | inactive | –
60 | Cc1ccccc1-c1nc(CS(=O)(=O)CC(=O)Nc2cc(Cl)cc(Cl)c2)c(C)o1 | inactive | –
61 | COc1ccc(-c2csc(Nc3ccccn3)n2)cc1 | 2.24 µM (active) | –
62 | COc1ccc(Nc2ncc3c(n2)CCN(C(=O)OC(C)(C)C)C3)cc1 | inactive | –
63 | O=C(Nc1ccc(-c2nnc(-c3ccccc3)o2)cc1)C1CCCO1 (configuration not stated) | 3.55 µM (active) | –
64 | CCCCOc1ccc(C(=O)Nc2cccc(-c3nc4ccccc4o3)c2C)cc1 | inactive | –
65 | COc1ccc(OC)c(N=Cc2c(O)[nH]c3ccccc23)c1 | inactive | –
66 | Cc1ccc(Nc2ccccc2N)cc1 | inactive | –
67 | CCNC(=O)Cn1nc(C)n2c(cc3c(OC)cccc32)c1=O | inactive | –
68 | O=C(Nc1cccc([N+](=O)[O-])c1)c1ccc2c(c1)OCO2 | inactive | –
69 | Oc1ccc(/C=N/NC2=NCCCCC2)c(O)c1 | 12.6 µM (active) | –
70 | Cc1ccnc(N2CCCC(C(=O)Nc3cc(F)ccc3C)C2)n1 (configuration not stated) | inactive | –
71 | Cc1ccc(C(=O)Nc2nc(-c3ccccc3)ns2)cc1 | inactive | –
72 | Fc1ccc2nc(Nc3nc4c(s3)CCCC4)sc2c1 | 14.1 µM (active) | –
